Data: PubChem BioAssay
The source made the active and inactive calls. No stated cut-off is given here; in the data, active means inhibition above about 31%; inactive means the rest.

experiment: yeast transport mutant growth inhibition pilot in 384-well plates, post-Golgi transport modulator project (AID 636); conditions: absorbance 615 nm, about 18 h, hits give high values

inhibition, inactive:
COc1cccc(-n2ccnc2SCC(=O)N2CCc3ccccc32)c1 0.93%
C=CCc1cc(C(=O)N2CCCCC2)ccc1O -2.5%
CCN(CC)c1ccc(-c2nn3c(-c4cccnc4)nnc3s2)cc1 -5.92%
Cc1ccc(NC(=O)CSc2nnc(-c3ccncc3)n2C)cc1C 1.08%
O=C(Nc1ccc(Br)cc1F)c1sccc1-n1cccc1 -5.66%
Cc1nc(CNS(=O)(=O)c2ccc3c(c2)OCCO3)cs1 2.24%
CCOC(=O)c1[nH]c(C)c(C(=O)NCC2CCCO2)c1C (stereo not given) -2.47%
N#CC1=C(N)N(c2ccccc2)C2=C(C(=O)CCC2)C1c1cccs1 (stereo not given) -5.95%
COc1cccc(C(=O)n2cnnc2N)c1OC -5.6%
COC(=O)c1cc2oc(C)cc2n1CC(=O)Nc1ccc(C)c(C)c1 0.51%
O=C(CSCc1cnn(-c2ccccc2)c1-n1cccc1)NCC1CCCO1 (stereo not given) -4.59%
N=c1c(C(=O)NCc2ccc3c(c2)OCO3)cc2c(=O)n3ccccc3nc2n1Cc1cccnc1 -2.47%
Cc1cc(Br)ccc1NC(=O)CCN1C(=O)c2ccncc2C1=O -3.78%
O=C1N2c3ccccc3CCc3cccc(c32)C1(O)C(F)(F)F (stereo not given) -5.87%
Cn1c(SCC(=O)Nc2ccc3c(c2)oc2ccccc23)nnc1-c1ccccc1 -5.73%
CCOc1ccc(S(=O)(=O)Nc2cccc(Cl)c2)cc1 -5.07%
Nn1c(CSc2nc3ccccc3o2)nnc1CSc1nc2ccccc2o1 -4.4%
CC1=C(C(=O)OC2CCCCC2)C(c2cccnc2)n2ncnc2N1 (stereo not given) -6.58%
COC(=O)c1ccccc1NC(=O)C1CC(=O)N(c2ccccc2)C1 (stereo not given) -6.27%
O=C(c1ccc2c(c1)OCCO2)C1CCN(C(=O)c2ccc(F)cc2)CC1 -6.35%
Cc1nc(=S)n(-c2ccccc2)[nH]1 -3.2%
CC(C)CC(=O)Nc1ccccc1-c1nnn(CC(=O)N2CCOCC2)n1 -5.87%
O=C(c1ccccc1)N1CCCCC(Sc2nnnn2-c2ccccc2)C1=O (stereo not given) -6.13%
CC(=O)Nc1ccccc1OCc1nnc(-c2cccs2)o1 -2.86%
CCOc1ccc(CN2CCN(c3cc(C)nc4c5c(C)cc(C)nc5nn34)CC2)cc1 -2.5%
CCSc1nnc2c(n1)OC=Nc1ccc(Br)cc1-2 -0.66%
Cc1ccc2nc(SCC(=O)NCc3ccco3)c(C#N)cc2c1 -4.74%
CCN(CC)c1ccc2cc(NC(=O)CCC(=O)O)c(=O)oc2c1 -2.13%
COc1ccc(CN(CC(=O)NCc2ccco2)C(=O)CCC(=O)Nc2nccs2)cc1 1.22%
CC(=O)c1cccc(NC(=O)N2C3CCC2CC(O)(c2cccnc2)C3)c1 (stereo not given) 0.41%
Cc1nc2scc(-c3cccs3)c2c(=O)n1-n1cccc1 -1.79%
NC1=NC(c2ccc(Br)cc2)n2c(nc3ccccc32)N1 (stereo not given) -5.13%
CSCC[C@@H](Nc1nc(-c2ccccc2)nc2c1oc1ccccc12)C(=O)O -7.43%
Cc1csc(SCC(=O)NC(=O)NCc2ccccc2)n1 -6.67%
CCSc1ncc(C#N)c(=O)[nH]1 -7.76%
CCSc1nnc(NC(=O)CSc2ncccn2)s1 -5.07%
COc1ccc(N2CCN(CCCNC(=O)C3(S(=O)(=O)c4ccc(Cl)cc4)CC3)CC2)cc1 -0.65%
COc1ccc(OC)c(C2=NOC(C(=O)NCCN3CCOCC3)C2)c1 (stereo not given) -1.18%
COc1ccc(CN2CC(C(=O)NCc3ccccn3)CC2=O)cc1 (stereo not given) -5%
c1ccc(-n2ncc3c(N4CCCCC4)ncnc32)cc1 -3.6%
